Screening results deposited in PubChem BioAssay by several laboratories.
A selection: hits, their analogues and other compounds. The true share with any hit is near 3.1%.
FadD28 binding – blocks FadD28 binding to the bisubstrate probe. fluorescence polarization. inhibition, % at 12.5 µM. actives 0.22% (n = 360,000). AID 588549; in the data active = inhibition above about 8.5%, passing the limit was not always enough
GDH-TPI counter – inhibits GDH-TPI coupling enzymes, artifact for Mtb FBA screen | GDH-TPI coupled enzyme counterscreen, NADH absorbance | inhibition, % at 4.8 µM | actives 1.2% (n = 360,000) | AID 588335; in the data active = inhibition above about 30%;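 also: 0% = DMSO wells and 100% = wells lacking the enzyme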
Mtb FBA inh – inhibitors of M. tuberculosis fructose-bisphosphate aldolase; actives 2.3% (n = 360,000); P9WQA3; inhibition, % at 1 µM; purified M. tuberculosis FBA, fluorescence read-out; in the data active = inhibition above about 27%;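 also: 0% = vehicle and 100% = reference inhibitor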
Target sequence (P9WQA3 whole entry, looked up): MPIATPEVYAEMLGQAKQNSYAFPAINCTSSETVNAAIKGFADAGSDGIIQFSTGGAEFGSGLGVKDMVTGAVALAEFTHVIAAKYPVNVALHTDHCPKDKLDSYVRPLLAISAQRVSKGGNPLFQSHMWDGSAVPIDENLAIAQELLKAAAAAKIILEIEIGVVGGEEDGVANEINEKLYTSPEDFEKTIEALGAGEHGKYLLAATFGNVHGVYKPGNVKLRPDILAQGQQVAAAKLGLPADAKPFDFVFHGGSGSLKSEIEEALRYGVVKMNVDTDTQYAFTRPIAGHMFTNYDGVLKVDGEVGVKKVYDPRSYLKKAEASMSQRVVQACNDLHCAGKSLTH
SARS 3CLpro inh – SARS-CoV 3CLpro protease inhibition | P0C6X7 | recombinant SARS-CoV 3CLpro, quenched FRET peptide cleavage | inhibition, % at 6 µM | actives 0.14% (n = 290,000) | AID 1706; in the data active = inhibition above about 12%
Mtb BioA inh – inhibitors of Mycobacterium tuberculosis BioA enzyme; purified M. tuberculosis BioA enzyme, plate reader; inhibition, % at 9.99 µM; actives 0.096% (n = 360,000); AID 602481; in the data active = inhibition above about 40%
An asterisk follows results filed as active; nt = no result shown; + = active, no number.

SMILES | FadD28 binding | GDH-TPI counter | Mtb FBA inh | SARS 3CLpro inh | Mtb BioA inh
COc1cc(OC)c2c(-c3cccc(-c4cccc(C)c4)c3)cc(=O)oc2c1 | 1 | 26 | 4 | nt | -1
COC(=O)C[C@H]1CC[C@@H]2[C@H](COc3ccc(NS(=O)(=O)c4ccccc4F)cc3C(=O)N2C)O1 | nt | nt | nt | nt | -1
CCc1cc2c(CN3CCN(CCO)CC3)cc(=O)oc2cc1O | -3 | 21 | 187* | 6 | nt
COc1ccccc1C1/C(=C(/O)c2ccccc2)C(=O)C(=O)N1CC(C)O (configuration not stated) | 10* | 12 | 5 | 1 | 1
Cc1cc(C)n2nc(C(=O)N3CCCC(Nc4ccc(F)c(F)c4)C3)cc2n1 (configuration not stated) | -2 | -4 | 3 | -4 | 0
CC1=CC=CN2C1=NC(=O)CC2(C)C(=O)N(CC(=O)NC1CCCC1)Cc1ccccc1 (configuration not stated) | 1 | 10 | 152* | 5 | -1
COCC#Cc1ccc([C@H]2[C@@H](CO)N3CCCCN(C(=O)CN(C)C)C[C@H]23)cc1 | nt | nt | nt | nt | -2
Cc1cccn2c(=O)c(/C=C(\C#N)C(=O)NC3CCS(=O)(=O)C3)c(N3CC(C)OC(C)C3)nc12 (configuration not stated) | -3 | 7 | 120* | 10 | nt
CN(C)CCCNC(=O)[C@@H]1[C@@H](CO)[C@@H]2Cn3c(ccc(C4=CCCC4)c3=O)[C@H]1N2Cc1cocn1 | nt | nt | nt | nt | 2
O=C(N/N=C\C=C\c1ccc2c(c1)OCO2)C1COc2ccccc2O1 (configuration not stated) | 0 | 40* | 4 | -1 | nt
CCOC(=O)c1sc(=S)n(-c2ccc(OC)cc2)c1N | 3 | 11 | 0 | 4 | 2
Cc1noc(C)c1NC(=O)Nc1ccc2c(c1)C(=O)N([C@H](C)CO)C[C@@H](C)[C@H](CN(C)CC1CC1)OCCCC[C@@H](C)O2 | nt | nt | nt | nt | -1
CCOC(=O)C1CCCN(c2ncnc3c2cnn3-c2ccc(OC)cc2)C1 (configuration not stated) | -5 | 1 | 3 | 0 | 13
CCOC(=O)N1CCN(C(=O)c2ccc3c(c2)N(Cc2ccc(F)cc2)CCS3)CC1 | -1 | 17 | 12 | 2 | 2
CC1(C)CC(=O)/C(=N/Nc2ccc(Cl)cc2)CO1 | 0 | 31* | -2 | 1 | -1
Nc1ccc(C(=O)N/N=C/c2cn(Cc3ccc(F)cc3)c3ccccc23)cc1 | 6 | 33* | 2 | -1 | 0
S=c1[nH]nc(-c2cc3ccccc3o2)n1Cc1ccccc1 | 0 | 20 | 132* | 3 | 9
C[C@@H]1CN([C@@H](C)CO)C(=O)c2cc(Br)cnc2O[C@@H]1CN(C)C(=O)c1ccccc1F | nt | nt | nt | nt | -1
CCCc1cc(=O)oc2c3c(cc(OCC(=O)NCc4ccncc4)c12)OC(C)(C)CC3 | -3 | 25 | + | 3 | 8
N#C/C(=C\c1ccc(OCc2ccc(F)cc2)cc1)C(=O)Nc1cccc(C(=O)O)c1 | -5 | 73* | -6 | 1 | 1
O=c1cc(O)c2c(=O)n(-c3ccccc3)c3c(c2o1)CCCCC3 | 0 | 32* | 2 | -3 | 0
CCCc1cc(=O)oc2c(CNc3ccc(OCC)cc3)c(O)ccc12 | 2 | 9 | 165* | 3 | 0
COc1ccc(C(=O)N/C(=C\c2cccs2)c2nc3ccccc3[nH]2)cc1OC | -1 | 49* | 4 | 2 | nt
O=C(N[C@H]1C=C[C@H](CC(=O)N2CCOCC2)O[C@H]1CO)c1cccc(F)c1 | nt | nt | nt | nt | -1
Cc1cc(OCC(=O)NCc2ccccn2)c2c(C)c(C)c(=O)oc2c1 | 0 | 22 | 120* | 2 | 0
SMILES | FadD28 binding | GDH-TPI counter | Mtb FBA inh | SARS 3CLpro inh | Mtb BioA inh
C/C=C/c1ccc2c(c1)O[C@H](CN(C)C(=O)COC)[C@H](C)CN([C@H](C)CO)S2(=O)=O | nt | nt | nt | nt | 2
COCCNC(=O)c1cc2c3ccccc3n(C)c2s1 | 0 | 47* | 3 | 2 | 2
COc1ccc(CCn2c(=N)c(C(=O)NC3CCCC3)cc3c(=O)n4ccccc4nc32)cc1OC | -1 | 9 | -2 | 2 | -1
O=C(NCC1CCCO1)c1ccc2c(c1)N(Cc1ccc(F)cc1)CCS2 (configuration not stated) | 2 | 10 | 119* | 3 | 6
O=C(Nc1ccc2nc(-c3ccc(Br)o3)[nH]c2c1)c1ccco1 | -5 | 40* | 1 | -6 | 13
Cc1c(OCC(=O)NCc2cccnc2)ccc2c3c(c(=O)oc12)CCCC3 | -3 | 0 | 2 | -2 | -2
Cn1c(/C(C#N)=C/c2ccc(O)cc2)nc2ccccc21 | -3 | 36* | -10 | 3 | 1
Nc1cc(C(F)(F)F)ccc1C(=O)O | 3 | 9 | 76* | 1 | -1
CCCNC(=O)C[C@H]1CC[C@H]2[C@@H](COC[C@@H](O)CN2Cc2ccccc2F)O1 | nt | nt | nt | nt | 0
COc1cccc(CNC(=O)C[C@H]2CC[C@@H](NC(C)=O)[C@H](CO)O2)c1 | nt | nt | nt | nt | -3
O=C(NN=Cc1ccc2c(c1)OCO2)c1ccncc1 | -4 | 33* | 0 | nt | 0
Cc1ccc(S(=O)(=O)N(C)C[C@@H]2Oc3ccc(NC(=O)C4CC4)cc3CC(=O)N([C@@H](C)CO)C[C@@H]2C)cc1 | nt | nt | nt | nt | -1
COc1ccc(NC(=O)N(C)C[C@H]2Oc3ccc(N(C)C)cc3CC(=O)N([C@@H](C)CO)C[C@@H]2C)cc1 | nt | nt | nt | nt | -1
COc1cccc(C2NC(=S)NC3=C2CCc2ccccc23)c1 (configuration not stated) | 0 | 9 | 1 | 2 | nt
CCN1CCN(CCCNC(=O)c2ccc3c(c2)N(Cc2ccccc2)CCS3)CC1 | -2 | -3 | 170* | 4 | 0
Cc1noc(C)c1NC(=O)N(C)C[C@@H]1Oc2ccc(NC(=O)Nc3ccccc3)cc2CC(=O)N([C@@H](C)CO)C[C@H]1C | nt | nt | nt | nt | 3
O=C(C[C@H]1C=C[C@@H](NC(=O)C2CC2)[C@@H](CO)O1)Nc1ccccc1 | nt | nt | nt | nt | 0
O=C1C(=O)N(c2ccc(O)cc2)C(c2ccccc2[N+](=O)[O-])/C1=C(\O)c1ccccc1 (configuration not stated) | 0 | 36* | -5 | 5 | 1
CC/C(=N\NC(=O)c1ccccc1Cl)c1c(O)n(C2CCCCC2)c(=O)[nH]c1=O | 5 | 34* | -3 | 1 | 1
COCCNC(=O)C[C@@H]1CC[C@@H]2[C@@H](COc3ccc(NC(=O)Nc4ccccc4)cc3C(=O)N2C)O1 | nt | nt | nt | nt | 5
O=S1(=O)N=C(N(CCO)/N=C/C=C/c2ccccc2)c2ccccc21 | -3 | 56* | -3 | -1 | 3
COc1ccccc1-c1ccc2c(c1)[C@H]1[C@H](CCN1S(=O)(=O)c1cn(C)cn1)[C@@H](CO)N2 | nt | nt | nt | nt | 0
COc1cc(/C=N/NC(=O)c2cccc(N3CCCC3=O)c2)ccc1O | 1 | 40* | 0 | -2 | -1
N#Cc1c(SCc2ccc(Cl)cc2)sc(C(=O)c2ccccc2)c1N | -3 | -7 | -4 | 5 | -2
C[C@@H](NC(=O)[C@H]1[C@H](CO)[C@H]2Cn3c(ccc(C4=CCCCC4)c3=O)[C@@H]1N2)c1ccccc1 | nt | nt | nt | nt | 0
Cc1c(C)c2cc(Cl)c(O)c(CN(C)C)c2oc1=O | -2 | 15 | + | 0 | -3
